The supplement of paper PMC9337992
± gives the standard deviation of the averaged measurements.

Legend:
Test in all cases: cell proliferation (confluence) relative to DMSO control; higher = less growth inhibition
Conditions in all cases: 5 uM; 6 d
BT549 = system: BT549
Summary of the method: (§1)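 Plates with 384 wells were seeded with triple-negative breast cancer cell lines at 500 cells per well, and epigenetic chemical probes in DMSO were added once the cells had attached, at a final 5 μM for 6 d. Imaging used an IncuCyte ZOOM with a ×10 objective in phase-contrast, and analysis used Incucyte 2016 software. With four replicate wells per compound, confluence was normalised to wells holding DMSO alone.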

CAL120 = system: CAL120
Summary of the method: as §1

HCC1143 = system: HCC1143
Summary of the method: as §1

HCC1395 = system: HCC1395
Summary of the method: as §1

HCC153 = system: HCC153
Summary of the method: as §1

HCC1806 = system: HCC1806
Summary of the method: as §1

HCC38 = system: HCC38
Summary of the method: as §1

HCC70 = system: HCC70
Summary of the method: as §1

Hs578-T = system: Hs578-T
Summary of the method: as §1

MB157 = system: MB157
Summary of the method: as §1

SUM149-PT = system: SUM149-PT
Summary of the method: as §1

SUM159-PT = system: SUM159-PT
Summary of the method: as §1

| SMILES | cell proliferation (BT549) [%] | cell proliferation (CAL120) [%] | cell proliferation (HCC1143) [%] | cell proliferation (HCC1395) [%] | cell proliferation (HCC153) [%] | cell proliferation (HCC1806) [%] | cell proliferation (HCC38) [%] | cell proliferation (HCC70) [%] | cell proliferation (Hs578-T) [%] | cell proliferation (MB157) [%] | cell proliferation (SUM149-PT) [%] | cell proliferation (SUM159-PT) [%] |
| --- | --- | --- | --- | --- | --- | --- | --- | --- | --- | --- | --- | --- |
| CNCCN1CCC(OCc2ccccc2)CC1 | 98.25 ± 0.81 | 97.25 ± 0.95 | 96.6 ± 1.6 | 99.984 ± 0.0095 | 60.3 ± 10 | 73.6 ± 7.1 | 99.63 ± 0.28 | 88.5 ± 12 | 97.85 ± 0.92 | 93.3 ± 5.4 | 72.8 ± 18 | 99.906 ± 0.052 |
| CCCOc1ccn2c(C(C)=O)cc(-c3ccccc3S(C)(=O)=O)c2c1 | 99.1 ± 0.35 | 99.03 ± 0.55 | 98.2 ± 1 | 99.968 ± 0.022 | 53 ± 5.5 | 81.9 ± 6.8 | 99.1 ± 0.59 | 92.2 ± 7.6 | 97.6 ± 0.9 | 76.8 ± 20 | 88.7 ± 8.8 | 99.983 ± 0.013 |
| CCN(C(=O)CO)[C@H]1CN(/C(=N\C#N)Nc2cccc(OC(F)F)c2)N=C1c1ccc(Cl)c(Cl)c1 | 99.63 ± 0.31 | 90.8 ± 2.4 | 99.11 ± 0.44 | 99.957 ± 0.033 | 82.4 ± 4.8 | 99.79 ± 0.11 | 99.79 ± 0.12 | 90.8 ± 8.2 | 98.67 ± 0.29 | 78.6 ± 8.9 | 75.9 ± 10 | 99.999 ± 0.002 |
| CCn1cc(-c2cccc(C(F)(F)F)c2)c2sc(C(=N)NC3CCS(=O)(=O)CC3)cc2c1=O | 99.17 ± 0.79 | 98.86 ± 0.38 | 98.69 ± 0.74 | 99.948 ± 0.021 | 44.8 ± 4 | 78.6 ± 12 | 98.94 ± 0.64 | 96.7 ± 3.6 | 99.5 ± 0.38 | 71.8 ± 6.5 | 23.9 ± 2.3 | 99.974 ± 0.019 |
| O=C(NCC(=O)N1CCCC1)Nc1ccc2cnccc2c1 | 97.4 ± 1.4 | 98.79 ± 0.98 | 97.5 ± 2 | 99.815 ± 0.096 | 63 ± 9.2 | 82.8 ± 2.7 | 99.873 ± 0.048 | 94.9 ± 5.1 | 96.4 ± 1.6 | 94.3 ± 5.8 | 76.9 ± 9.1 | 99.995 ± 0.0035 |
| COc1cc2c(cc1OCCCN1CCCC1)N=C(N)C21CCC1 | 99.32 ± 0.28 | 83.1 ± 6.3 | 95.6 ± 3.2 | 99.981 ± 0.027 | 80.7 ± 2.8 | 99.41 ± 0.36 | 98.89 ± 0.42 | 96.5 ± 3.6 | 92.3 ± 4.1 | 72.5 ± 12 | 78.6 ± 16 | 99.951 ± 0.031 |
| Cc1nnc2c3ccccc3c(N[C@@H](C)[C@H](c3ccccc3)N(C)C)nn12 [L-moses] | 98.1 ± 1.5 | 99.22 ± 0.67 | 97.14 ± 0.68 | 99.898 ± 0.059 | 60.8 ± 6 | 81.2 ± 6.2 | 99.61 ± 0.29 | 96.2 ± 2.5 | 87 ± 19 | 98.5 ± 1.9 | 75.8 ± 11 | 99.952 ± 0.041 |
| CCC(=O)N1CCOc2c(cc(-c3ccc(OC)c(OC)c3)cc2OC[C@H]2CCCN(C)C2)C1 | 98 ± 1.1 | 98.2 ± 1.5 | 99.31 ± 0.35 | 99.981 ± 0.0043 | 65.2 ± 5.7 | 79 ± 6.8 | 99.89 ± 0.02 | 92.5 ± 7.2 | 97.28 ± 0.62 | 94.2 ± 4.5 | 29.9 ± 7.1 | 99.985 ± 0.014 |
| CC(C)N(CCCNC(=O)Nc1ccc(C(C)(C)C)cc1)C[C@H]1O[C@@H](n2cc(Br)c3c(N)ncnc32)[C@H](O)[C@@H]1O | 99.955 ± 0.014 | 98.5 ± 1.1 | 99.74 ± 0.16 | 99.977 ± 0.024 | 85.8 ± 4.9 | 99.862 ± 0.055 | 99.891 ± 0.042 | 93.6 ± 4.6 | 96.1 ± 1.3 | 89.1 ± 3.2 | 76 ± 6.9 | 99.997 ± 0.0024 |
| CCOC(=O)CCNc1cc(N2CCc3ccccc3CC2)nc(-c2ccccn2)n1 | 28.2 ± 3.8 | 22.3 ± 2.1 | 60.8 ± 4.6 | 40.6 ± 9.5 | 21.3 ± 3.7 | 27.9 ± 4.9 | 23.1 ± 5 | 66 ± 12 | 68.5 ± 11 | 33.6 ± 8.3 | 10.2 ± 3.8 | 94.72 ± 0.36 |
| CC[C@H](C)n1cc(C)c2c(C(=O)NCc3c(C)cc(C)[nH]c3=O)cc(-c3ccc(N4CCNCC4)nc3)cc21 | 98.6 ± 2.6 | 91.6 ± 5.4 | 99.53 ± 0.32 | 99.996 ± 0.0038 | 87.9 ± 3.7 | 99.846 ± 0.034 | 99.825 ± 0.095 | 82 ± 8.6 | 97.8 ± 1.3 | 79.1 ± 14 | 90.3 ± 4.3 | 99.995 ± 0.00082 |
| O=C(NC[C@H](O)CN1CCc2ccccc2C1)c1ccnc(NC2CCC2)c1 | 81.4 ± 7.7 | 90 ± 7.5 | 75.1 ± 4.7 | 99.47 ± 0.48 | 37.2 ± 9.6 | 37.5 ± 4.5 | 67.8 ± 1.2 | 95 ± 2 | 89.7 ± 4.3 | 66.5 ± 2.1 | 36.7 ± 2.9 | 99.876 ± 0.038 |
| COc1ccccc1C(=O)Nc1cc2c(cc1N1CCCC1)n(C)c(=O)n2C | 97.6 ± 1.7 | 99.2 ± 0.47 | 98.3 ± 1.9 | 99.979 ± 0.014 | 62.3 ± 11 | 77.1 ± 7.8 | 99.66 ± 0.35 | 96.7 ± 3.5 | 98.42 ± 0.77 | 89.6 ± 12 | 63 ± 8.4 | 99.986 ± 0.0076 |
| COc1cc(C#N)ccc1S(=O)(=O)Nc1ccc2c(c1)cc(C)c(=O)n2C | 98 ± 1.4 | 98.97 ± 0.3 | 97 ± 1.3 | 99.962 ± 0.051 | 54.9 ± 7.1 | 76.1 ± 12 | 98.81 ± 0.89 | 95.8 ± 5 | 97.33 ± 0.58 | 92.5 ± 6.8 | 59.5 ± 7.1 | 99.963 ± 0.039 |
| CCOC(=O)CCNc1cc(N2CCc3ccccc3CC2)nc(-c2cccnc2)n1 | 99.38 ± 0.4 | 94.6 ± 4.8 | 99.33 ± 0.49 | 99.887 ± 0.094 | 82.7 ± 3.2 | 99.75 ± 0.15 | 99.31 ± 0.31 | 98 ± 1.6 | 96.1 ± 2.3 | 96.1 ± 2.9 | 96 ± 3.5 | 99.982 ± 0.0074 |
| O=C([C@@H](Cc1cccc(C(F)(F)F)c1)NS(=O)(=O)c1cc(F)c2c(c1)CCNC2)N1CCCC1 | 98.6 ± 1.6 | 97.2 ± 1.3 | 97.9 ± 1.8 | 99.978 ± 0.021 | 79.2 ± 12 | 86.9 ± 14 | 99.44 ± 0.59 | 96.1 ± 2.5 | 94.3 ± 4.3 | 82.3 ± 15 | 87.4 ± 7.1 | 99.992 ± 0.0088 |
